TGFb inhibitor: qHTS for Inhibitors of TGF-b. Potency, µM (series often up to 46.1 µM), for the others: at the top dose activity, negative = inhibition, actives largely listed as inhibitors. HepG2 CAGA-GFP TGF-b/SMAD3 reporter, GFP fluorescence, 18 h; TGF-beta stimulated, 500 pg/mL final. AID 588855, 2011. 410,000 tested, 1.2% active; also: % is scaled to controls: 0 for no effect and ±100 for the full control effect; nearly all actives have a fitted effect of over 65% in size
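GFP signal (ex488/em500-530) from TGF-beta-stimulated HEPG2 CAGA-GFP cells, 500 pg/mL final, 18 h at 37 degrees C in DMEM plus 1% FBS, normalized to unstimulated and DMSO-stimulated controls.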
HT1080NT lethal: qHTS for induction of synthetic lethality in tumor cells producing 2HG: qHTS for the HT-1080-NT fibrosarcoma cell line | HT-1080-NT fibrosarcoma viability, CellTiter-Glo ATP luminescence, 48 h | Potency, µM (series often up to 46.1 µM), for inactives: at the top dose activity, negative = less viability, usual class: cytotoxic | 360,000 tested, 1.6% active | AID 686970, 2013;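 also: NT is the 2HG producing partner of a matched IDH1 knockdown line; 0% = DMSO-treated cells and -100% = media-only wells without cells; nearly all actives have a fitted effect of over 55% in size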
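Toxicity toward the 2HG-producing NT line was scored as %Activity, normalised to DMSO and no-cell wells, from CellTiter-Glo luminescence after 48 hours' treatment.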
HT1080 IDH1KD tx: qHTS for induction of synthetic lethality in tumor cells producing 2HG: qHTS for the HT-1080-IDH1KD cell line; HT-1080 IDH1 knockdown viability, ATP luminescence, 48 h; Potency, µM (highest dose often 46.1 µM), without a hit: at the highest dose activity, negative = toxicity, hits mostly cytotoxic; 360,000 tested, 2% active;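 also: 0% = DMSO wells and -100% = cell-free medium wells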
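Viability of IDH1-knockdown HT-1080 fibrosarcoma cells was assessed by CellTiter-Glo after 48 h at 37 °C with titrated compound; concentration-effect curves were classified by fit quality and response size.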
HepG2 viability: qHTS for Inhibitors of TGF-b: Cytotox Counterscreen; 410,000 tested, 0.76% active; HepG2 CAGA-GFP viability, ATP luminescence, 18 h; Potency, µM (series often up to 46.1 µM), without a hit: top-dose activity change, negative = cytotoxicity, hits mostly cytotoxic
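HepG2 CAGA-GFP cells (1000/well, DMEM with 1% FBS) received compound, then TGF-beta at 500 pg/mL final, and were incubated 18 hours at 37 degrees C. Viability was read by CellTiter-Glo luminescence. Media-only wells were set as complete cell-killing and DMSO as no toxicity.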
ATXN2 expr inh: Primary qHTS for Inhibitors of ATXN expression; 360,000 tested, 0.72% active; AID 1745845, 2022; HEK-293 ATXN2-luciferase reporter, luminescence, 24 h; Potency, µM (doses to about 57 µM), inactives show at the highest dose activity change, negative = inhibition, usual class: inhibitors; also: % is scaled to controls: 0 for no effect and ±100 for the full control effect; nearly all actives have a fitted effect of over 55% in size
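ATXN2-luciferase reporter cells (luciferase flanked by upstream and downstream ATXN2 gene portions) were treated 24 h at 37 °C with compounds at up to 57 uM. SteadyGlo luminescence gave expression; GF-AFC fluorescence gave viability.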
ATXN viability: Viability Counterscreen for Primary qHTS for Inhibitors of ATXN expression; S2 cells (HEK-293 line with an ATXN2-luciferase reporter) viability, CellTiter-Fluor protease fluorescence, 24 h; Potency, µM (doses to about 56.7 µM), usual class: cytotoxic; 400,000 tested, 0.49% active; AID 651635, 2014; also: nearly all actives have a fitted effect of over 40% in size
* hit, by the source's call; i = inactive; ? = inconclusive; . = no result shown. Rows were chosen to be rich in hits. Some 3.8% of all compounds tested hit in one or more screens of this group. Calls follow the shape of the dose curve; as a rule, active = well fitted curve in the direction sought with a large enough effect; inconclusive = small, poorly fitted or top-dose-only effect, or another doubt; inactive = no such curve, though single readings can be large; an effect the other way counts as inactive or inconclusive. Potency is read from the fitted curve at half-maximal effect.

SMILES	TGFb inhibitor	HT1080NT lethal	HT1080 IDH1KD tx	HepG2 viability	ATXN2 expr inh	ATXN viability
Cc1ccc(-c2c[n+](CC(=O)Nc3nc(-c4ccc(F)cc4)cs3)c3n2CCC3)cc1	?	21µM*	23µM*	18µM*	-17%	?
CCOC(=O)N1CCN([N+]([O-])=NOc2cc(ON=[N+]([O-])N3CCN(C(=O)OCC)CC3)c([N+](=O)[O-])cc2[N+](=O)[O-])CC1	.	.	.	.	5%	.
Cc1ccc(CSc2nnc(SCC(=O)N/N=C/c3c[nH]c4ccccc34)s2)cc1	3%	21µM*	23µM*	-19%	?	.
COc1ccc(-c2cn(-c3ccccc3)c3[n+]2CCS3)cc1	?	?	13µM*	-16%	-36%	?
O=C(O)c1ccc(Nc2nc(-c3ccccc3)nc3ccccc23)cc1	-10%	-27%	-16%	-29%	.	?
COc1cc(/C=N/NC(=O)c2ccncc2)ccc1OC(=O)c1cccc(Br)c1	-2%	9%	6%	-12%	-10%	i
Cc1ccccc1NC(=O)CSc1nccn1C	-5%	.	.	-7%	8%	i
Cc1ccc(C(=O)N2CCN3C(=O)c4ccccc4C23c2ccc(Cl)cc2)cc1 (stereo not drawn)	-15%	?	?	-37%	0%	?
Cc1ccccc1CN1CCc2nnc(C(C)NC(=O)C3CCN(C)CC3)n2CC1 (stereo not drawn)	.	.	.	.	.	i
O=C(C[C@H]1C/C=C\C[C@H](NC(=O)OCC2c3ccccc3-c3ccccc32)C(=O)O[C@H](c2ccccc2)CNC1=O)N[C@H](CO)Cc1ccccc1	16µM*	12µM*	15µM*	-47%	?	?
CCc1cnc(Nc2nc(C(N)Cc3ccc(F)cc3)cs2)nc1 (stereo not drawn)	?	?	23µM*	-95%	?	.
CN(C)c1ccc(/C=C\C=C/c2ccnc3ccccc23)cc1	8.9µM*	.	.	-32%	.	.
CCc1cccc(C)c1NC(=O)CCn1c(=O)c2cccn2c2ccccc21	-16%	.	.	-29%	.	.
O=S(=O)(NCc1ccccc1)c1ccc(NC(=S)NCc2ccco2)cc1	?	-7%	-10%	11µM*	.	i
COc1cc2c(NC3CCN(C)CC3)nc(N3CCCN(C)CC3)nc2cc1OCc1ccccc1	.	10µM*	6.3µM*	.	.	.
NC(Cc1ccccc1)c1csc(Nc2ccc(C(=O)c3ccccc3)cc2)n1 (stereo not drawn)	?	?	?	-101%	?	?
COc1ccccc1C(=O)COC(=O)c1ccc(N(C)C)cc1	1%	0%	-2%	-3%	68%	i
Cc1cc(S(=O)(=O)NCCc2csc(-c3cccc(F)c3)n2)ccc1F	?	.	.	13µM*	?	?
COC(=O)C1CCN(Cc2ccc3c(c2)CN(C(=O)c2ccnn2C)CCO3)CC1	.	.	.	.	.	i
OC1(c2ccc(Cl)cc2)CCN(Cc2cn[nH]c2-c2ccccc2)CC1	?	?	?	-29%	-36%	i
Cc1nn(CCCC(=O)Nc2cccc(C(F)(F)F)c2)c(=O)c2nn(-c3ccccc3)c(C)c12	?	.	.	-20%	.	.
Cc1ccc(-n2nc(C)c(C(=O)NCCCN3CCN(c4ccc(F)cc4)CC3)c2-n2cccc2)cc1	-89%	.	.	-54%	?	.
Cc1cc(C)cc(NS(=O)(=O)c2ccc(-c3cc(C)no3)cc2)c1	13µM*	.	.	-54%	.	.
CC[C@]1(c2ccccc2OC)ON(c2ccccc2C(F)(F)F)C1=O	10µM*	-27%	?	16µM*	?	.
O=C(Cc1ccccc1)N/N=C/c1ccc([N+](=O)[O-])s1	?	?	?	-79%	-31%	i
COc1ccc(-c2coc3c(C(=O)NCc4ccco4)cccc23)c(C)c1	?	18µM*	?	-7%	?	?

Compound activity deposited in PubChem BioAssay by National Center for Advancing Translational Sciences (NCATS).
